# Laboratory results published in ChEMBL document CHEMBL3988442, “University of Dundee, Small-Polar-MMV Screening Library” (2021).
# For some of these results: Measured potencies and affinities stand elsewhere.
# Assays:
# Set-up in all cases: scale not given: direction of the effect not stated beside the values
# [1] = biological target: Protein translocase subunit SecA (Escherichia coli (strain K12)) (UniProt P10408); assay: Assay to Identify E. coli SecA ATPase Inhibitors; format: functional; details: 30 µM
# Chain of Protein translocase subunit SecA (Escherichia coli (strain K12)) (P10408 whole entry): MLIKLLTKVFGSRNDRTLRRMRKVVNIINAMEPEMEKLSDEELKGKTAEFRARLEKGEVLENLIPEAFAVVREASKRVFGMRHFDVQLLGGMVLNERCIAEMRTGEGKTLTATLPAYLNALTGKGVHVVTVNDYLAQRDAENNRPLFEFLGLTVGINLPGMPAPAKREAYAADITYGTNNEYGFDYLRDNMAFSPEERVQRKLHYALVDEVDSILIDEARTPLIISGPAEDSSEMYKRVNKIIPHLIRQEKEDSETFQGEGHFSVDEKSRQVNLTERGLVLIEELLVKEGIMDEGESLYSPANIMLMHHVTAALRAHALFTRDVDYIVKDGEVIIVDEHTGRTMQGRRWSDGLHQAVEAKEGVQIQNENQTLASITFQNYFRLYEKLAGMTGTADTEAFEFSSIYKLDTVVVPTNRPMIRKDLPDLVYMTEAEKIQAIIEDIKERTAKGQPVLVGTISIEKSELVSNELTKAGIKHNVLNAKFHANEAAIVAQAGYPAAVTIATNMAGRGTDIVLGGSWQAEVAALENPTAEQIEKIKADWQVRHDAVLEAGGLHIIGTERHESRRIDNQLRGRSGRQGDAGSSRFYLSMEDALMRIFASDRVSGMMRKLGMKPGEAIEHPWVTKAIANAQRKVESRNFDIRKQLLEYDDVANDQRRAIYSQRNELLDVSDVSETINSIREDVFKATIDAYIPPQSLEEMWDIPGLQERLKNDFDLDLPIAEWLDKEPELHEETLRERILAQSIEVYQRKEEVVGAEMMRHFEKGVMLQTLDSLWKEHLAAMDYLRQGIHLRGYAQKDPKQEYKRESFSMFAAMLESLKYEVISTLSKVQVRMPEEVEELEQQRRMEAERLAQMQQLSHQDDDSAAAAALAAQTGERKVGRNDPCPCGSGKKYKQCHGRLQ
# [2] = biological target: T1, Ubiquitin-activating enzyme e1, putative (Leishmania donovani (strain BPK282A1)) (UniProt E9BSI1); assay: Leishmania donovani Ubiquitin Activating Enzyme (LdE1); format: functional; details: 30 µM
# T1 sequence (whole entry): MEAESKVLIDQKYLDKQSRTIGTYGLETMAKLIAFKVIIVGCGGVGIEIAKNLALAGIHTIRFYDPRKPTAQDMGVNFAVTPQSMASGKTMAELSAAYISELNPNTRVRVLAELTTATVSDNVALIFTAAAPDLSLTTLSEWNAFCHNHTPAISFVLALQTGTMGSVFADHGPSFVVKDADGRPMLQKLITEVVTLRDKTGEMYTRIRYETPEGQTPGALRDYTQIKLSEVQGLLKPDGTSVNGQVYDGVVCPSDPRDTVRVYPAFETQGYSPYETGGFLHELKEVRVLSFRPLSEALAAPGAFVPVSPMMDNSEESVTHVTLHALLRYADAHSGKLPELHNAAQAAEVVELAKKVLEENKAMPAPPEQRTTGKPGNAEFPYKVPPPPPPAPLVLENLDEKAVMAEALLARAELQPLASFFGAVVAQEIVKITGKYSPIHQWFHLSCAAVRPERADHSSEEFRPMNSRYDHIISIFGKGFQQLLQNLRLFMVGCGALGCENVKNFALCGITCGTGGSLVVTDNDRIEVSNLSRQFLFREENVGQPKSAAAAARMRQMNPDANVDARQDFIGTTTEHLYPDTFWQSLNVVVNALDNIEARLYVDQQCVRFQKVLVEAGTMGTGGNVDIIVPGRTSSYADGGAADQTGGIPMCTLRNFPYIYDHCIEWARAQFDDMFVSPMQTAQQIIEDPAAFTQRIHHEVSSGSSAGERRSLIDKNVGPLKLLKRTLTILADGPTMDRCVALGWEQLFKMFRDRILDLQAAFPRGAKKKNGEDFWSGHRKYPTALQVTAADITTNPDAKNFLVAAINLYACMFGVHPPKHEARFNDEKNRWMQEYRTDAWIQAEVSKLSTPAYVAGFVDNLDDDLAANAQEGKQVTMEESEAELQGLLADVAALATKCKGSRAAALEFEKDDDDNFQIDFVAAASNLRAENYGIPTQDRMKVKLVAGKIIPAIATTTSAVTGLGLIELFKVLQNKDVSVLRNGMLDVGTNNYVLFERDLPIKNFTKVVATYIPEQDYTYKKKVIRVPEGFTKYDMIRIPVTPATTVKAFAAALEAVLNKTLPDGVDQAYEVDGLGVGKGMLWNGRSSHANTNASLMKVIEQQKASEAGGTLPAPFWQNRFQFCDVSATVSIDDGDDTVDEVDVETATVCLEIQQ
# [3] = biological target: AMP-activated protein kinase, AMPK (Homo sapiens) (UniProt P54646+O43741+P54619+Q9UGJ0+Q9Y478+Q13131+Q9UGI9); assay: AMP-dependent Kinase enzyme assay. An in vitro enzyme assay that detects ADP turnover that is directly proportional to AMPK activity. This uses naive AMPK that is activated during the assay with MK-8722; format: functional; details: 30 µM
# [4] = biological target: Sialic acid-binding Ig-like lectin 9 (Homo sapiens) (UniProt Q9Y336); assay: Hs-Siglec9 ALPHAscreen SOP 20170721; details: 10 µM
# Chain of Sialic acid-binding Ig-like lectin 9 (Homo sapiens) (Q9Y336 whole entry): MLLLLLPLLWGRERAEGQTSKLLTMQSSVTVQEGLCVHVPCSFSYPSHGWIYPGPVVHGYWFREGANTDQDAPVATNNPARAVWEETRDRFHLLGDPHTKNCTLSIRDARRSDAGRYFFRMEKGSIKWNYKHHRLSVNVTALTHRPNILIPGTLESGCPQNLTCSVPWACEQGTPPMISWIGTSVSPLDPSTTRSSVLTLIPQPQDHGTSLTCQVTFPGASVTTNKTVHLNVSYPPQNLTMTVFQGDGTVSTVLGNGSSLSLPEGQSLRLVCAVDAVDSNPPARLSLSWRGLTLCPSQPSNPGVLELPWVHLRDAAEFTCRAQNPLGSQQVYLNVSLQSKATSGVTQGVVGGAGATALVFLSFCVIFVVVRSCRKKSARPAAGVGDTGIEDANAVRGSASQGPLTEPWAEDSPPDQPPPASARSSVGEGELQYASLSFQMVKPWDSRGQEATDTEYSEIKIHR
# [5] = tested on: Trypanosoma cruzi; assay: Trypanosoma cruzi phosphomannomutase and mannose-1-phosphate guanylyltransferase assay; format: functional; details: 10 µM
# [6] = biological target: T2, Arginase-2, mitochondrial (Homo sapiens) (UniProt P78540); assay: in vitro enzyme assay to detect the production of urea directly proportional to the activity of Arginase II; format: functional; details: 33.3 µM; also: in the data most compounds retested in dose-response had high values
# T2 sequence (whole entry): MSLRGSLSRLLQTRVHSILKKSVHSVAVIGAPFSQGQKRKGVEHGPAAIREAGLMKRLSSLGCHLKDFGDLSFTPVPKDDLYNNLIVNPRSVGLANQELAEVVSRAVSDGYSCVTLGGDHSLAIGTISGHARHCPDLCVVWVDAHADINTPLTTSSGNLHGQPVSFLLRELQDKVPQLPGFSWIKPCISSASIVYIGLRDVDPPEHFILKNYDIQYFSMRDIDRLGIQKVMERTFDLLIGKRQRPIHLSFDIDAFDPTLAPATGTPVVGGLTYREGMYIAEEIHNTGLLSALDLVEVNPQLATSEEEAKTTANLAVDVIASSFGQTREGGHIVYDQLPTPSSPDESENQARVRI
# [7] = biological target: T3, Proteasome subunit beta (Trypanosoma cruzi) (UniProt O96673); assay: Trypanosoma cruzi proteasome chymotrypsin-like activity (TcProtChymo) assay.; also: in the data most compounds retested in dose-response had high values; format: functional; details: 9.37 µM
# T3 sequence (whole entry): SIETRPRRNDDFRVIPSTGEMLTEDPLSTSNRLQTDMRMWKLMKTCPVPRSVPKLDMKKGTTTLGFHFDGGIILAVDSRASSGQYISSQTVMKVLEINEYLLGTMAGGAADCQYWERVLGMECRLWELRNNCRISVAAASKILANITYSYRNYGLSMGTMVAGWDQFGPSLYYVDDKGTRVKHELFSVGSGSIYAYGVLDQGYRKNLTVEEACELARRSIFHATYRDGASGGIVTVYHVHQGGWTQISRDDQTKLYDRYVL
# [8] = organism: Homo sapiens; assay: To identify inhibition of the IFN signalling (Jak-Stat) pathway via expression of an eGFP reporter gene under the control of an IFN-stimulated response element (ISRE) containing MxA promoter.; format: functional; details: 30 µM
# [9] = biological target: T4, Tyrosyl-tRNA synthetase, putative (Trypanosoma cruzi (strain CL Brener)) (UniProt Q4DSP6); assay: Trypanosoma cruzi tyrosyl tRNA synthetase (TcYRS) _High Tyrosine SOP; format: functional; details: 30 µM; also: in the data most compounds retested in dose-response had high values
# T4 sequence (whole entry): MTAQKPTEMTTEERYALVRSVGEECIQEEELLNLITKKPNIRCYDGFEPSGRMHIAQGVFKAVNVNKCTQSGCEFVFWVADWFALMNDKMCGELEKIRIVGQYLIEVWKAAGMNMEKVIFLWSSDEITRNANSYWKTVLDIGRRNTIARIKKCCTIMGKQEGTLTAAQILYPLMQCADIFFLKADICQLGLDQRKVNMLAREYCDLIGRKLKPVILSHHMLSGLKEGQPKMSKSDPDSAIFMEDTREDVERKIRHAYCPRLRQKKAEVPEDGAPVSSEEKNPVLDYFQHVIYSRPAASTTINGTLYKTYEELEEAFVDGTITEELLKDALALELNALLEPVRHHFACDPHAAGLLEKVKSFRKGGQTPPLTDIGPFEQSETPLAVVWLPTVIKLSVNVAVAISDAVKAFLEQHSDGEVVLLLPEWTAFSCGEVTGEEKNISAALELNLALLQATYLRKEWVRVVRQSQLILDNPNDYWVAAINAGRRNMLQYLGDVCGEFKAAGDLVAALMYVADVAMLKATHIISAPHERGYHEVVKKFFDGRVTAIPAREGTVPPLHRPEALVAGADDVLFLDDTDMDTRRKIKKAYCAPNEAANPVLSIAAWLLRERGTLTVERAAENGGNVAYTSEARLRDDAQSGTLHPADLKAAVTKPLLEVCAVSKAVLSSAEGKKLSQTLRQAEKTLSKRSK
# [10] = biological target: T4, Tyrosyl-tRNA synthetase, putative (Trypanosoma cruzi (strain CL Brener)); assay: Trypanosoma cruzi tyrosyl tRNA synthetase (TcYRS) SOP; format: functional; details: 30 µM
# [11] = biological target: Chromo domain-containing protein 1 (Saccharomyces cerevisiae (strain ATCC 204508 / S288c) (Baker's yeast)) (UniProt P32657); assay: ScCHD-1 Enzyme Inhibition Assay; format: functional; details: 30 µM; also: in the data most compounds retested in dose-response had high values
# Chain of Chromo domain-containing protein 1 (Saccharomyces cerevisiae (strain ATCC 204508 / S288c) (Baker's yeast)) (P32657 whole entry, the tested form may be a part): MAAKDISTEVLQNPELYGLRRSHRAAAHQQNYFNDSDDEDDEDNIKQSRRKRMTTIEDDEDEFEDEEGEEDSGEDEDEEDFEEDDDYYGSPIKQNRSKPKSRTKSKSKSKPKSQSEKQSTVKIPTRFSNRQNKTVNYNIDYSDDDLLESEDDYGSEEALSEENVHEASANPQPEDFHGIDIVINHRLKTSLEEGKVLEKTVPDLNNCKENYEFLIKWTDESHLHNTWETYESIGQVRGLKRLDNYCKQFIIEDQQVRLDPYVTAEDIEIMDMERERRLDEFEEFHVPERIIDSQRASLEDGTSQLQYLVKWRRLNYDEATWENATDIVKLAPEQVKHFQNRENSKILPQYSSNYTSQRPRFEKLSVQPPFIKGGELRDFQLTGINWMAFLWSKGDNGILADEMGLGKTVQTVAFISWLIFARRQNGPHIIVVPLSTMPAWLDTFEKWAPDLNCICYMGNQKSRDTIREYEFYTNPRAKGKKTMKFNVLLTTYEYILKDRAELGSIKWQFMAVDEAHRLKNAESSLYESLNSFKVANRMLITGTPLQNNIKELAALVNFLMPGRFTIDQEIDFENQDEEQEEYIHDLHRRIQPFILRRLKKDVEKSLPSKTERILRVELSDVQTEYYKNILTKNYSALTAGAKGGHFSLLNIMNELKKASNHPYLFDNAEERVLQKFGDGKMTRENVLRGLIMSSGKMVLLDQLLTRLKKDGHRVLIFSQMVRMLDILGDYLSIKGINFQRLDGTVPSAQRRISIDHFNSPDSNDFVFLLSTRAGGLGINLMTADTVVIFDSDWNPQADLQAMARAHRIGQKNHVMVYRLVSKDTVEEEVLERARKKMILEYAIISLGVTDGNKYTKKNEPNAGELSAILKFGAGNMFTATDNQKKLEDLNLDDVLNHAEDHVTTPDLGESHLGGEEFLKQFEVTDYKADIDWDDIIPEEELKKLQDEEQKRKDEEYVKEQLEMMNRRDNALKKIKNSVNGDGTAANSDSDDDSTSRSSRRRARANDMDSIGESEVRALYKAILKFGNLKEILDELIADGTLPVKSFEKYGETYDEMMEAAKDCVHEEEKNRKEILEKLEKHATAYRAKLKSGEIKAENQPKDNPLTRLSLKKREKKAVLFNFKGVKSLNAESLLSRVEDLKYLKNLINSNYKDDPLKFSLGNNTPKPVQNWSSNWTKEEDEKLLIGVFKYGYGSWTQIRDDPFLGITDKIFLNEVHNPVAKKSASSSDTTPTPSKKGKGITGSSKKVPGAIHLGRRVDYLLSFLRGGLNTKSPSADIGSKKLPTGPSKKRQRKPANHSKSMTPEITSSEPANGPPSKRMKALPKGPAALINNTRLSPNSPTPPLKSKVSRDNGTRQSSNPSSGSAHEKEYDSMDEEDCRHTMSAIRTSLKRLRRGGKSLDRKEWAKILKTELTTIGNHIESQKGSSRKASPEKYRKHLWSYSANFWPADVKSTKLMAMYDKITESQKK
Structure (SMILES),Percent Effect [1],Percent Effect [2],Percent Effect [3],Percent Effect [4],Percent Effect [5],Percent Effect [6],Percent Effect [7],Percent Effect [8],Percent Effect [9],Percent Effect [10],Percent Effect [11]
CCN(CC)c1ccc(NS(=O)(=O)c2cnn(C)c2)cn1,-1.96%,16.4%,-5.27%,6.69%,8.33%,-6.39%,8.48%,0.142%,6.25%,13.6%,-5.08%
O=C(NC1(c2cccc(F)c2)CCOCC1)c1ccoc1,-5.15%,5.2%,-0.889%,5.11%,2.46%,-6.9%,1.33%,-3.68%,2.15%,8.64%,-3.25%
CCc1cnc2c(c1Nc1ccncc1)c(=O)n(C)c(=O)n2C,0.799%,18.2%,5.71%,-13.1%,2.27%,1.94%,14.6%,35.5%,7.41%,14.1%,-10.9%
Cc1cccc(CN2C(=O)CC[C@@H]3[C@H]2CCN3CC2CCOCC2)n1,-3.19%,16%,1.45%,-4.46%,2.36%,0.699%,14%,-19.1%,5.32%,11.5%,-4.59%
COc1cnc(C2(O)CCN(C(=O)c3ccncc3)CC2)c(OC)n1,-4.14%,4.05%,8.66%,2.87%,2.77%,-1.16%,3.74%,8.85%,2.15%,9.09%,-11.8%
COc1cccc(CCC2CCCN(C(=O)c3n[nH]c4c3CCC4)C2)c1 (stereo unspecified),-4.51%,-18.9%,3.21%,4.19%,-1.35%,-8.1%,5.69%,46.1%,11.1%,2.44%,-1.85%
CC(C)COCC(NC(=O)c1cccnc1)c1ccco1 (stereo unspecified),-5.15%,10.8%,-37.5%,3.03%,0.0943%,-4.01%,-0.54%,16.3%,9.36%,11.1%,-5.14%
Cc1occc1C(=O)N1CCc2ncnc(-c3cnn(C)c3)c2CC1,-2.67%,-5.41%,-4.37%,0.728%,6.75%,-1.24%,4.21%,4.88%,1.07%,3.7%,-4.52%
CC(=O)N1CCC2(CC1)CC[C@@]1(C(=O)N(C)C)CN(S(C)(=O)=O)C[C@@H]21,0.456%,18.9%,-1.01%,10.2%,2.83%,12.7%,4.38%,28.4%,3.23%,18.5%,-8.55%
CN1CCC(NC(=O)NCc2csc(Br)c2)CC1,-2.29%,13.5%,4.89%,6.05%,3.25%,-3.88%,10.4%,2.14%,9.9%,18.3%,-4.58%
O=C(NCC1CCN(C(=O)c2ccoc2)CC1)c1ccccc1Br,-6.61%,5.48%,3.13%,-5.78%,-4.7%,-0.455%,15.6%,-0.0227%,3.23%,5%,-4.05%
